Laboratory results: PubChem BioAssay AID778 (Sanford-Burnham Center for Chemical Genomics, 2007)
In all, about 96,000 compounds went through this assay and about 20,000 (21%) were called active.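 How the source made its calls: active means CYP2C19 inhibition above a set limit at 5 µM in the primary screen (cut at about 50% in these data); inactive means the rest.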 Not all results are given here.

Each compound was assayed against Cytochrome P450 2C19 (Homo sapiens) (UniProt P33261) (assay: blockers of cytochrome P450 2C19 activity – biochemical, luminescence, ADME assay, primary screen (AID 778;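 further: plate controls were negative control wells for no effect and 2.5 mM tranylcypromine positive control for full effect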)). Details: CYP2C19 Supersomes, luciferin-H EGE luminescence, 30 min; at 5 µM; active compounds read high.
Cytochrome P450 2C19 (Homo sapiens), sequence (P33261 whole entry, looked up): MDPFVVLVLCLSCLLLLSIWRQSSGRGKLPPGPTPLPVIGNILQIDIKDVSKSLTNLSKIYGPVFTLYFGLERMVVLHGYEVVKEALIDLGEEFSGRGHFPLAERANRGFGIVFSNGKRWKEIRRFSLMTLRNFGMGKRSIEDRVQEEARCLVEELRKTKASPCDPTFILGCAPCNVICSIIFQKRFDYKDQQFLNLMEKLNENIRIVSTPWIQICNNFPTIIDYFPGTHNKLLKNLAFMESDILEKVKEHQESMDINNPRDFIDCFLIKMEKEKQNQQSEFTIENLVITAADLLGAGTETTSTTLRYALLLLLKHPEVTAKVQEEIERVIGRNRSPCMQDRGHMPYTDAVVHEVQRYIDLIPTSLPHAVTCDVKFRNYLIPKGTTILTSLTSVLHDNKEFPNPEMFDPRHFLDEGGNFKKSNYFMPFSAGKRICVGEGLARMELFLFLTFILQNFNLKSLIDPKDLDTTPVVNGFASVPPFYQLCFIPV
With CCCOC(=O)C1=C(C)NC2=C(C(=O)C(C(=O)OC)C(C)C2)C1c1ccc(N(C)C)cc1 (centres undefined) the inhibition was 3.6% (inactive). In the case of Cc1ccc(S(=O)(=O)N(C)C2(C)CCS(=O)(=O)C2)cc1 (centres undefined), the inhibition is reported as 18.3% (inactive). In the case of CCOc1ccc2nc(SC(CC)C(=O)Nc3cc(C)on3)sc2c1 (centres undefined), the inhibition is reported as 0.6% (inactive). With O=c1c2[nH]c3ccc(Cl)cc3c2ncn1Cc1ccccn1 the inhibition was 10.9% (inactive). In the case of O=c1c2ccccc2nc2n1C1(CCCCC1)Cc1ccccc1-2, the inhibition is reported as 74.3% (active). For Nc1ncc(-c2cc3ccccc3oc2=O)s1, the inhibition was 51.3% (active). COc1cccc2sc(Nc3nc(C)c(C(C)=O)s3)nc12 was tested, and the inhibition was 12.5% (inactive). For CCc1ccc2oc(=O)cc(CN3CCCCC3C)c2c1 (centres undefined), the inhibition was 92.7% (active). With CCOc1cc(N2CCOCC2)c(OCC)cc1NC(=O)COC(=O)[C@H](Cc1c[nH]c2ccccc12)NC(C)=O the inhibition was -4.2% (inactive). With CCC(=O)NC(Nc1nc2ccc(C)cc2s1)(C(=O)OC)C(F)(F)F (centres undefined) the inhibition was 85.5% (active). For CCOc1ccc(C(CC(=O)O)NC(=O)COc2ccccc2)cc1 (centres undefined), the inhibition was -2.9% (inactive). In the case of COc1ccccc1OCCC(=O)OCC(=O)NC(=O)NC(C)(C)C, the inhibition is reported as 14.2% (inactive). With CCSc1nnc(NC(=O)Cc2ccccc2OC)s1 the inhibition was 36.5% (inactive). With COc1ccc(C2CC(=O)C=C(NCC3CCCO3)C2)cc1 (centres undefined) the inhibition was 19.6% (inactive). With O=S(=O)(N/N=C\c1cccn1-c1ccccc1)c1ccc2ccccc2c1 the inhibition was 49.7% (inactive). In the case of CCOc1ccc(Cn2c(SCCCCC#N)nc3c2c(=O)n(C)c(=O)n3C)cc1OCC, the inhibition is reported as 20.4% (inactive). Cn1nnnc1SCC(=O)Nc1ccccc1C(=O)NC1CC1 was tested, and the inhibition was -4.1% (inactive). CC(C)(C)c1ccc(NC(=O)NCc2ccco2)cc1 was tested, and the inhibition was 2% (inactive). With CCCCCCOC(=O)NCC(O)c1ccccc1 (centres undefined) the inhibition was 23.3% (inactive). O=C(Nc1ccc2oc(-c3ccc4ccccc4c3)nc2c1)c1cccs1 was tested, and the inhibition was -16.3% (inactive). COc1ccccc1CNC(=O)C1CCCN(S(=O)(=O)c2cccc3cccnc23)C1 (centres undefined) was tested, and the inhibition was 16% (inactive). In the case of COc1ccccc1N1CCN(C(=O)Cn2nnc(-c3cccs3)n2)CC1, the inhibition is reported as 46.2% (inactive). For CCc1c(C)sc(NC(=O)c2cccs2)c1C(N)=O, the inhibition was 84.1% (active). In the case of CC1CCN(C(=O)CN(c2ccc(Oc3ccccc3)cc2)S(C)(=O)=O)CC1, the inhibition is reported as 28.4% (inactive). For COc1ccccc1NC(=O)CN1CCN(S(=O)(=O)c2ccc(Br)cc2)CC1, the inhibition was 34% (inactive). For CCCN1CCN(C(=O)Cn2ncc3ccccc32)CC1, the inhibition was 12.6% (inactive). For COC(=O)c1cc(OC)c(OC)cc1NC(=O)C1CCCO1 (centres undefined), the inhibition was 23.5% (inactive). CC1=CC(C)(C)N(C(=O)CSc2nccn2C)c2cc(C)ccc21 was tested, and the inhibition was 82.8% (active). In the case of CCN(CC)c1ccc(/C=N/Nc2nc(C)cc(=O)[nH]2)cc1, the inhibition is reported as 7.4% (inactive). In the case of CN(C)CCCn1c(N)c(C#N)c2nc(C#N)c(C#N)nc21, the inhibition is reported as -1.9% (inactive). COc1c(C)cccc1C(=O)Nc1cc(Cl)ccc1N1CCOCC1 was tested, and the inhibition was 20.6% (inactive). For Cn1c(-c2sc3cc(C(F)(F)F)cnc3c2-c2ccccc2)n[nH]c1=S, the inhibition was 47.3% (inactive). With CCN(Cc1ccncc1)C(=O)c1cccc(S(=O)(=O)N2CCOCC2)c1 the inhibition was 97% (active). Oc1c(C(c2ccccn2)N2CCOCC2)ccc2cccnc12 (centres undefined) was tested, and the inhibition was -8.6% (inactive). c1ccc(Cc2nn3c(Cn4cnc5ccccc54)nnc3s2)cc1 was tested, and the inhibition was 39% (inactive). With CCOC(=O)c1cc(NC(=O)c2ccc(Cl)cc2)c(=O)oc1-c1ccccc1 the inhibition was 6.8% (inactive). Cn1c(=O)c2c(nc(N3CCCCCC3)n2CC(=O)c2ccc(Br)cc2)n(C)c1=O was tested, and the inhibition was 0.8% (inactive). With O=c1cc(CSc2ccccn2)nc(N2CCN(c3ccccc3)CC2)[nH]1 the inhibition was -0.6% (inactive). In the case of Cc1cc(S(=O)(=O)NC2CCCCC2)ccc1OCC(=O)NCc1cccnc1, the inhibition is reported as 20.8% (inactive). In the case of CCn1c(=O)cc(O)c2ccccc21, the inhibition is reported as -18.1% (inactive). CCOC(=O)c1ccc(-n2c(C)nc3c(cnn3-c3ccccc3C)c2=O)cc1 was tested, and the inhibition was -20.1% (inactive). In the case of COc1cccc(NC(=O)C(C)Oc2ccccc2)c1 (centres undefined), the inhibition is reported as 79.9% (active). O=C(Nc1ccc2c(c1)OCO2)C1CC(c2c(F)cccc2Cl)=NO1 (centres undefined) was tested, and the inhibition was 92.7% (active). Nc1ccc(C(=O)OCC(=O)NC2CCCc3ccccc32)cc1[N+](=O)[O-] (centres undefined) was tested, and the inhibition was 34.6% (inactive). In the case of CC(C)Oc1ccc(C(=O)NC(C)(C)CO)cc1, the inhibition is reported as 3.7% (inactive). COc1ccccc1CNC(=O)C1CCN(S(C)(=O)=O)CC1 was tested, and the inhibition was 2.2% (inactive). For Cc1cc(NC(=O)CSc2nnc(-c3ccc(Cl)s3)o2)no1, the inhibition was 32.4% (inactive). COC(=O)c1ccc(NC(=O)CN(c2ccc(C)cc2)S(=O)(=O)c2c(C)n[nH]c2C)cc1 was tested, and the inhibition was 35% (inactive). With C=CCSC1=C(C#N)C(c2cc(Br)c(O)c(OC)c2)CC(=O)N1 (centres undefined) the inhibition was 67.5% (active). For CCn1c(C)nc2cc(C(=O)NNS(=O)(=O)c3ccc(C)cc3C)ccc21, the inhibition was 1.5% (inactive). In the case of CCOC(=O)C1CCCN(C(=O)C2CCN(c3nnc(-n4cccc4)s3)CC2)C1 (centres undefined), the inhibition is reported as 5.1% (inactive). C=C(Br)CN1CCN(CC(=C)Br)CC1 was tested, and the inhibition was 9.1% (inactive). With O=C(Nc1ccncc1)c1c(F)cccc1F the inhibition was 52.4% (active). O=C(CC1OC(=O)c2ccccc21)NC1CCCCC1 (centres undefined) was tested, and the inhibition was -5.7% (inactive). In the case of O=c1c(-c2ccccc2)coc2c(CN3CCOCC3)c(O)ccc12, the inhibition is reported as 10.1% (inactive). Nc1nc(SCCOc2ccccc2)n[nH]1 was tested, and the inhibition was 28.3% (inactive). In the case of S=c1[nH]nc2c3c4c(sc3ncn12)CCCC4, the inhibition is reported as -8.5% (inactive). In the case of Oc1ccc(Cl)cc1/C=N/c1nc2ccccc2[nH]1, the inhibition is reported as -20.9% (inactive). With COc1ccc(-c2noc(-c3ccc(C)cc3)n2)cc1 the inhibition was 6.2% (inactive). In the case of O=C(CSc1nnc(-c2ccc(NS(=O)(=O)c3ccccc3)cc2)o1)NCC1CCCO1 (centres undefined), the inhibition is reported as 46.1% (inactive). With CCOC(=O)C1=C(C)NC2=C(C(=O)CC(C)(C)C2)C1c1ccsc1 (centres undefined) the inhibition was 50.4% (active). In the case of c1ccc(Nc2nc(-c3ccncc3)cs2)nc1, the inhibition is reported as 98.6% (active). With FC(F)(F)c1nc2ccccc2nc1N/N=C/c1ccc(Cl)cc1 the inhibition was 16.6% (inactive). For O=C(Nc1nncs1)c1ccccc1NS(=O)(=O)c1cccs1, the inhibition was 46.2% (inactive).
